The list is not random: actives were taken first. Their share in the collection is about 3.7%.
Ecoli rRNA inh: inhibitors of bacterial rRNA selective over humanized ribosomes | GFP signal change (wild-type ribosome), % (no concentration beside the values) | 350,000 tested, 1.6% active | AID 720706 | E. coli WT GFP vs humanized-ribosome RFP mutants, fluorescence, 24 h; active compounds read low; DMSO median 0, no signal -100;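 active = significant combined selectivity score with lowered wild-type GFP, culture density cut under 30%, mutant RFP and density less affected; inactive = any of these conditions unmet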
MITF TRPM1 HTS: activators of MITF-driven TRPM1 promoter activity in SK-MEL-5 cells; SK-MEL-5 TRPM1-promoter luciferase, 24 h; % of positive control, neutral wells = 0; AID 588334; activation, % at 12.5 µM; 300,000 tested, 0.75% active;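 active = mean activation of at least 80% with every replicate also reaching 80%; inconclusive = mean reaches 80% but some replicate falls short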;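 note: 0% = neutral control wells and 100% = parthenolide positive control wells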
Wnt bcat act: activates Wnt/beta-catenin signaling in a reporter cell assay; activator, plate reader; activation, % at 9.35 µM; 300,000 tested, 1.2% active; in the data active = activation above about 30%, passing the limit was not always enough; inconclusive = no clear call, values can overlap the other calls;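 note: 0% = neutral control wells and 100% = positive control wells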
esBAF inh: SWI/SNF esBAF complex inhibition | mouse ES cells, Bmi1-luciferase knock-in reporter, 24 h; 100% = twice the neutral-well signal | 350,000 tested, 2% active | reporter increase, % at 12.5 µM | AID 602393; in the data active = activation above about 40%; inconclusive = no clear call, values can overlap the other calls;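 note: 0% = median of the plate's neutral control wells and 100% = double that signal; a rise in the Bmi1 reporter signal indicates esBAF inhibition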
AF4-AF9 inh: inhibitors of human MLL-AF4/AF9 interaction; AlphaScreen, biotin-AF4 peptide binding to FLAG-AF9; inhibition, % at 10 µM; 350,000 tested, 0.47% active;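 active = every replicate reaching a set inhibition limit, whatever the replicate mean, cut at about 25% in these data; inconclusive = mean inhibition reaches that limit but some replicates miss it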;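 note: 0% = plate neutral control median and 100% = total signal loss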
Target sequence (P42568 whole entry, looked up): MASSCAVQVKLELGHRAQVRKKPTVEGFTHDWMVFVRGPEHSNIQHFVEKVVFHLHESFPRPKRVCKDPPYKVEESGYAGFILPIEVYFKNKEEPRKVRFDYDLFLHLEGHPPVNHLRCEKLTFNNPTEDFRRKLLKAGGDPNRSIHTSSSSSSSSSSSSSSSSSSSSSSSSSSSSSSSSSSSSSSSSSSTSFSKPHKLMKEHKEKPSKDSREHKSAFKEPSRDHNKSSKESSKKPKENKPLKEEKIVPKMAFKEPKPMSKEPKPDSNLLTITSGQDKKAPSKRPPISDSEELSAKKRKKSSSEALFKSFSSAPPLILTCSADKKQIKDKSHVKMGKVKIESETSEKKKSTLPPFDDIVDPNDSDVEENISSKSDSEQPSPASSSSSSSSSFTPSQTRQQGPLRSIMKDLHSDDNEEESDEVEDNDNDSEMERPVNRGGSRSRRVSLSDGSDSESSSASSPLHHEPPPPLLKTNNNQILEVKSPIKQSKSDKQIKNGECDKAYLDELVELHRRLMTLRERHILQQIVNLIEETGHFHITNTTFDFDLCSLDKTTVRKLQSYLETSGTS
An asterisk follows results filed as active; ? = inconclusive; . = no result given; ! = a repeat was not active.

SMILES	Ecoli rRNA inh	MITF TRPM1 HTS	Wnt bcat act	esBAF inh	AF4-AF9 inh
NC(=O)C1CCN(C2=C(NS(=O)(=O)c3ccc(Cl)cc3)C(=O)c3ccccc3C2=O)CC1	-21*	-16	0	.	17
Cc1ccc(-c2cn(-c3ccccc3)c(SCC(=O)NC3CCS(=O)(=O)C3)n2)cc1C (configuration not stated)	-2	99*	0	.	13
COc1cc(OC)c(NC(C)C(=O)N2CCCC2)cc1Cl (configuration not stated)	8	2	0	.	-14
COC(=O)c1ccc(COC(=O)c2ccc(N(C)C)cc2)cc1	.	32	.	-8	.
CCOC(=O)c1c(C)nc2ccc(Cl)cc2c1-c1ccccc1	-26	1	-1	.	-20
C[C@@H]1CN([C@H](C)CO)C(=O)c2cc(NC(=O)Nc3ccc(F)cc3)ccc2O[C@@H](C)CCCCO[C@H]1CN(C)S(=O)(=O)c1ccc(F)cc1	1	.	.	-1	.
O=S(=O)(c1cccc(-c2csc(N/N=C/c3ccco3)n2)c1)N1CCOCC1	-23*	1	-4	.	13
Cc1ccc(C(=O)NCCn2cc(SCC(=O)Nc3nnc(C)s3)c3ccccc32)cc1	5	.	-5	58*	6
Nc1ccccc1C(=O)/C=C/c1ccc2c(c1)OCO2	-33	85*	35*	73*	19
COc1cc(/C=N/NC(=O)CNC(=O)c2ccccc2)ccc1OC(=O)c1cccs1	.	13	33*	0	.
Cc1ccccc1NS(=O)(=O)c1cccc2nonc12	3	-9	-2	-10	1
CCn1c(=O)c([N+](=O)[O-])c(NCc2ccco2)c2ccccc21	4	.	11	.	-1
CCOc1ccc2oc(C(=O)Nc3ccc(C)cn3)c(C)c2c1	5	.	21	85*	2
Cc1nc(Nc2ccc(S(N)(=O)=O)cc2)sc1C(=O)Nc1ccccc1	-35*	14	-2	.	3
COc1ccc(-c2nc(CN3CCN(Cc4cccc(Cl)c4)CC3)c(C)o2)cc1	-33*	.	-1	4	12
Cc1ccc2nc3ccc(N4CCN(C)CC4)nn3c(=O)c2c1	.	33	.	49*	.
COc1ccccc1Nc1nc(Cl)nc(NC(C)(C)C)n1	-48	-6	0	.	2
Cc1ccc2oc(C(=O)N(C)Cc3ccon3)c(C)c2c1	3	112*	44*	52*	-5
CCOC(=O)c1ccc(NC(=O)C23CCC(C)(C(=O)O2)C3(C)C)cc1 (configuration not stated)	.	46	.	55*	.
c1csc(-c2noc(COc3ccc4c(c3)CCCC4)n2)c1	.	140*	36*	40	.
Cc1cc(CNC(=O)c2cccc(OC3CCN(S(=O)(=O)N(C)C)CC3)c2)on1	1	36	2	71*	-1
CC1CCCN(C(=O)c2ccc(Cl)c(S(=O)(=O)N3CCCCCC3)c2)C1 (configuration not stated)	-29	16	5	58*	-3
COCCN1C[C@@H](CO)O[C@@H](n2cnc3c(N(C)C(C)C)ncnc32)C1	2	.	-1	-11	-7
O=C(NCC(=O)N1CCN(Cc2ccccc2)CC1)c1cccs1	8	46	-2	49*	1
CCn1c(O)c(N=Nc2ccc(Cl)c(C(=O)O)c2)c2ccccc21	-15	12	3	.	5
SMILES	Ecoli rRNA inh	MITF TRPM1 HTS	Wnt bcat act	esBAF inh	AF4-AF9 inh
CN(C(=O)CSc1ncnc2sccc12)C1CCCCC1	1	72	47*	75*	1
O=C(c1ccc(F)cc1F)N1CCCC(c2nc(-c3ccc(F)cc3)no2)C1 (configuration not stated)	-21*	-7	3	5	-3
N#C/C(=C/c1ccc(N2CCCCCC2)o1)c1cccc(F)c1	.	86*	.	30	.
Cc1cc(NC(=O)c2ccco2)sc1C	6	104*	62*	29	1
COc1ccc(N(CC(=O)Nc2cc(OC)c(OC)cc2C(=O)O)S(=O)(=O)c2c(C)noc2C)cc1	5	11	-3	-2	1
O=C(N[C@@H]1CC[C@@H](CC(=O)N2CCOCC2)O[C@@H]1CO)c1ccc2c(c1)OCO2	-2	.	.	-3	-2
Cc1ccc2[nH]cc(C(=O)NCc3cccs3)c(=O)c2c1	-24*	-5	-2	10	-3
CCn1cc(/C=C/C(=O)c2ccc(O)cc2)c(C)n1	-8	54	8	.	0
N#Cc1cc2c(nc1SCc1ccccc1)CCCC2	.	15	-3	.	-3
Nc1ccc2oc(-c3ccccc3Cl)cc(=O)c2c1O	3	29	21	60*	13
COC(=O)C[C@@H]1CC[C@H]2[C@@H](COc3ccc(NC(=O)Cc4cccs4)cc3C(=O)N2C)O1	0	.	.	6	.
COc1cc2cc(/C=C/C(=O)c3ccco3)c(Cl)nc2cc1OC	.	12	-1	1	.
COc1cc(SC)ccc1C(=O)Nc1ccc2c(c1)OCCO2	-25*	19	20	-6	7
Cc1c(C(=O)Nc2ccc3c(c2)CCC3)cccc1[N+](=O)[O-]	-4	92*	15	82*	-6
O=C(NCCCc1ccccc1)c1cccc(NC(=O)C2CCCC2)c1	-32	7	-4	3	-3
COC(=O)C1CCN(C2=C(NS(=O)(=O)c3ccc(Cl)cc3)C(=O)c3ccccc3C2=O)CC1	-11	-16	3	14	39*
CCOC(=O)CNc1c(-c2ccccc2)nc2ccc(Cl)cn12	.	13	23	36	.
Cc1ccc(N2CCN(C(=O)NC3CCCCC3)CC2)c(C)c1	-3	.	-1	4	1
Cc1ccc(S(=O)(=O)N2CCCCC2)cc1NC(=O)COC(=O)C1CC2C=CC1C2 (configuration not stated)	.	-10	18	3	.
CC(OC(=O)CCN=C1NS(=O)(=O)c2ccccc21)C(=O)Nc1ccc(S(N)(=O)=O)cc1 (configuration not stated)	-1	2	0	1	-2
Cn1c(NC(=O)C2CC2)cc(=O)n(C)c1=O	9	-3	1	12	49*
NS(=O)(=O)c1ccc(N/N=C2/CCCCC2C2CCCCC2)c([N+](=O)[O-])c1 (configuration not stated)	.	-2	-1	.	30*
O=C(c1ccc(F)cc1)N1CCC(c2ccccc2)C1 (configuration not stated)	7	.	34*	33	0
COc1cccc(-c2ccc([C@@H]3[C@@H](CO)N4C(=O)CN(C(=O)c5cccnc5)C[C@H]34)cc2)c1	-6	.	.	.	10
c1ccc(-c2nc3ccccc3nc2-c2ccccn2)nc1	.	5	.	.	.
Oc1ccc(/C=N/Nc2nc(-c3ccc(Cl)cc3)cc(C(F)(F)F)n2)cc1	-23*	-2	2	8	17
CN(C)CC#Cc1ccc([C@H]2[C@H]3CN(C(=O)NC4CCCC4)CCCCN3[C@H]2CO)cc1	4	.	.	.	4
O=c1[nH]c(Cc2cccs2)nc2scc(-c3ccc(Cl)cc3)c12	-1	94*	20	72*	1
Cn1nccc1-c1ccc(C(=O)Nc2cccc(NS(C)(=O)=O)c2)c2occc12	-8	.	4	46*	1
CC(C)(C)c1ccc(NC(=S)NCc2cccnc2)cc1	-22*	.	-1	4	.

High-throughput results (PubChem)
